Screening results (PubChem)
Shown are actives, neighbours in structure and some others; about 21% of the full set was active somewhere.
MRP1 act: activates MRP-1. viability increase, % at 10 µM. actives 0.61% (n = 140,000). H69AR cells + doxorubicin, viability rescue, CellTiter-Glo;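 active = viability gain under doxorubicin at or above a set limit, the compound median plus 3 SD, cut at about 4.7% in these data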;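 note: MRP-1 overexpressing cells given doxorubicin 25 µM after compound pretreatment; 18-22 h compound pretreatment then 72 h with doxorubicin before readout; 0% = doxorubicin-only wells and 100% = vehicle-treated cells without doxorubicin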
CYP2C19 inhib: inhibitors of human CYP2C19 | AID 778 | CYP2C19 Supersomes, luciferin-H EGE luminescence, 30 min | inhibition, % at 5 µM | P33261 | actives 21% (n = 96,000);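 active = CYP2C19 inhibition above a set limit at 5 µM in the primary screen, cut at about 50% in these data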;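 note: plate controls were negative control wells for no effect and 2.5 mM tranylcypromine positive control for full effect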
CYP2C19 act: increases human CYP2C19 enzyme activity. 96,000 tested, under 10 active. recombinant CYP2C19, luciferin-H EGE luminescence; active compounds read high; 0 = fully inhibited enzyme, 1 = untreated enzyme. activation factor at 5 µM. P33261;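 active = activation factor of at least 2 at 5 µM in the primary screen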;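 note: 0 = wells with 2.5 mM tranylcypromine and 1 = vehicle-only wells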
MRP resist rev: reverses drug resistance mediated by MRP. H69AR cells + 2 uM doxorubicin, CellTiter-Glo, 72 h. differential viability (reversal), % at 10 µM. actives 0.04% (n = 85,000);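 active = viability drop by adding the cancer drug above about 55%, with treated viability meeting a 40% cutoff, limit read from the data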;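 note: viability without doxorubicin minus viability with 2 µM doxorubicin for each compound; larger differential means the compound sensitizes cells more to doxorubicin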
CYP2C9 act: CYP2C9 (human) activation. actives 1.4% (n = 96,000). activation factor at 5 µM. AID 1024. P11712. recombinant CYP2C9, luciferin-H conversion, luminescence; active compounds read high; factor 1 = untreated enzyme, 0 = blocked;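 active = activation factor of 2 or more for CYP2C9 at a 5 µM dose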;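 note: 0 = sulfaphenazole-blocked wells and 1 = vehicle-only wells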
Target sequence (P11712 whole entry, looked up): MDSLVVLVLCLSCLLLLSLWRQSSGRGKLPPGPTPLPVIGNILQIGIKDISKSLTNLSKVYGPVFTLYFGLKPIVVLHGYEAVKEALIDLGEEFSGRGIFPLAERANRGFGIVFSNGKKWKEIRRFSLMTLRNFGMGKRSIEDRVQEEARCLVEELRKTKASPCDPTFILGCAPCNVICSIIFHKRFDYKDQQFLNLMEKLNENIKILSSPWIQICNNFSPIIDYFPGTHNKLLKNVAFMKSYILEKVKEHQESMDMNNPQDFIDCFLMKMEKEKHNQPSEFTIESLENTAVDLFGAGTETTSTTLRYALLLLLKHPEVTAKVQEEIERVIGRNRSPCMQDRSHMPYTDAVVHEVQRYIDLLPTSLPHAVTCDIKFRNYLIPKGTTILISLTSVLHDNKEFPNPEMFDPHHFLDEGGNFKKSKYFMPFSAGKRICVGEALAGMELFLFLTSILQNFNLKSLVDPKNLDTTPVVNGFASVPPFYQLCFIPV
CYP2C9 inhib: inhibitors of human CYP2C9; AID 777; CYP2C9 Supersomes, luciferin-H conversion, luminescence; actives 20% (n = 96,000); inhibition, % at 5 µM;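 active = blocking of liver enzyme CYP2C9 beyond about 50% at 5 µM, limit read from the data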
The depositor's hits bear a star; / = not tested or not shown.

SMILES	MRP1 act	CYP2C19 inhib	CYP2C19 act	MRP resist rev	CYP2C9 act	CYP2C9 inhib
Cc1ccccc1CSCC(=O)NC1CCCC1	-0.2	44.4	0.6	-3.8	0.7	31.3
CC12CC(NC(=O)N1c1cccc(C(=O)N3CCN(c4ccccn4)CC3)c1)c1ccccc1O2 (configuration not stated)	-0.1	44.3	0.6	7.1	0.4	63.3*
CCc1nnc(NC(=O)c2ccc(COc3ccccc3)o2)s1	3.2	5.8	0.9	6.8	0.7	34.6
COc1ccc2c(c1)c(C(O)CN1CCC(Cc3ccccc3)CC1)c(C)n2C (configuration not stated)	-5.5	0.4	1	/	1	0.9
COc1ccc(-c2cc(-c3c(O)c(OC)c4occc4c3OC)[nH]n2)cc1	-2.0	70.1*	0.3	-8.3	0.1	89.8*
Cc1ccc(S(=O)(=O)Cc2ccc(C(=O)N3CCN(c4ccc(F)cc4)CC3)o2)cc1	-3.7	37.4	0.6	-67.0	0.3	73.5*
O=C(CSc1nnc(-c2ccco2)n1CC1CCCO1)NC1CCCC1 (configuration not stated)	0.1	53.9*	0.5	-12.7	1.2	-22.9
O=C(/C=C/c1ccccc1)CC(O)(c1ccccc1)C(F)(F)F (configuration not stated)	-3.4	64.6*	0.4	-4.0	0.5	45.3
O=C(Nc1ccc2c(c1)OCO2)C(c1ccccc1)N1CCN(C(=O)c2ccco2)CC1 (configuration not stated)	-1.4	75.6*	0.2	8.8	0	98.5*
O=C(CSc1ncccn1)Nc1ccccc1	-1.3	30.5	0.7	/	1	-2.7
O=C(CSCc1ccc(Cl)cc1)Nc1ccc2c(c1)OCO2	-0.3	/	/	12.7	/	/
CCCCNC(=O)c1onc(CSc2cccc(C)c2)c1C(=O)O	-1.6	10.2	0.9	/	0.2	75.9*
Nc1nnc(SCC(=O)Nc2cc(C(F)(F)F)ccc2N2CCOCC2)s1	-3.2	77.5*	0.2	-4.8	0.2	77.0*
COc1ccc(CCNC(=O)C23CN(Cc4ccccc4)CC2C(c2ccc([N+](=O)[O-])cc2)=NO3)cc1 (configuration not stated)	-1.1	80.6*	0.2	/	0.4	59.4*
O=C(CCc1ccc(S(=O)(=O)NCc2ccccc2)cc1)NCc1cccnc1	-1.5	/	/	/	/	/
COc1ccc(CCNC(=O)CC2SC(=NCCc3ccccc3)NC2=O)cc1 (configuration not stated)	-1.4	/	/	/	/	/
Cn1c(NCC(O)c2ccccc2)nc2c1c(=O)n(Cc1ccc(Cl)cc1)c(=O)n2C (configuration not stated)	0.2	23.9	0.8	28.3	0.5	53.4*
CCOC(=O)c1[nH]c(C)c(C(=O)OCCOc2cccc(C)c2)c1C	2.2	/	/	/	/	/
Cc1oc2cc(O)ccc2c(=O)c1Oc1ccccc1Br	-3.5	27.2	0.7	5.0	1.6	-60.5
CCN1C(=O)CC(Sc2ccccc2N)C1=O (configuration not stated)	-1.7	54.1*	0.5	-2.8	0.6	41.3
Cc1ccccc1CN1CCN(CC(=O)NCc2ccc3c(c2)OCO3)C1=O	-2.5	15.4	0.8	6.9	0.2	76.0*
CCOC(=O)c1c(NC(=O)COC(=O)c2nc(Cl)ccc2Cl)sc2c1CCC2	-1.6	/	/	/	/	/
CC1(C)Cc2ccccc2-c2n[nH]c(=S)n21	0.6	25.7	0.7	-3.4	0.5	52.7*
Cc1nc2sc(C(c3ccc(F)cc3)N3CCN(C(=O)c4ccco4)CC3)c(O)n2n1 (configuration not stated)	-1.2	/	/	-6.3	/	/
O=C(c1cnn2c(C(F)F)cc(C3CC3)nc12)N1CCc2ccccc2C1	-1.6	73.6*	0.3	-6.2	1.7	-71.0
SMILES	MRP1 act	CYP2C19 inhib	CYP2C19 act	MRP resist rev	CYP2C9 act	CYP2C9 inhib
COc1cccc(N=C2SC(C(=O)Nc3ccccc3F)CC(=O)N2C)c1 (configuration not stated)	-2.4	35.7	0.6	11.2	0.4	61.6*
CCC1(C)Cc2c(sc3nc(NC)n(C)c(=O)c23)CO1 (configuration not stated)	-2.5	55.8*	0.4	5.0	0.8	18.1
Cc1cc(-c2ccccc2)n(-c2ccc(C(=O)N3CCN(c4ncccn4)CC3)cc2)n1	-1.5	23.5	0.8	-22.6	0.4	60.9*
Cc1ccccc1-n1nc(C)c2cc(C(=O)N3CCN(S(=O)(=O)c4ccc(F)cc4)CC3)sc21	-3.2	11.0	0.9	22.7	0.2	75.1*
CCCCc1ccc(-c2nc(NC(=O)C3C4CCC(O4)C3C(=O)O)sc2C)cc1 (configuration not stated)	-1.8	5.7	0.9	/	1.1	-8.3
O=C1OCC(CO)(CO)N=C1NNc1ccccc1Cl	-0.2	50.3*	0.5	/	0.7	28.5
Cn1c(Cn2c(=O)sc3ccccc32)nnc1SCC(=O)NCCc1ccccc1	-2.2	/	/	-1.2	/	/
Cc1ccc(NC(=S)N2CCC(c3nc4ccccc4s3)CC2)cc1	-1.4	32.2	0.7	/	0.4	56.7*
Cc1cc(NC(=O)c2c(F)cccc2F)n(-c2nc3ccccc3[nH]2)n1	0.1	28.6	0.7	-5.8	0.5	51.5*
COCCCn1c(SCC(=O)NC2CCCCC2)nnc1-c1ccncc1	-0.1	37.7	0.6	-20.2	1.1	-7.0
COc1ccc(OC)c(CN2CCCC(CO)C2)c1 (configuration not stated)	-1.0	-9.8	1.1	-11.4	1.1	-8.4
COc1ccc(N2CSC3=C(C#N)C(c4cc(OC)ccc4OC)CC(=O)N3C2)c(OC)c1 (configuration not stated)	-3.2	1.4	1	16.5	0.5	52.9*
O=C(/C=C/c1ccc(Cl)cc1)Nc1ccccc1N1CCOCC1	0.1	/	/	/	/	/
COc1ccc(S(=O)(=O)NC(CC(=O)NCCc2ccc(OC)c(OC)c2)c2ccco2)cc1 (configuration not stated)	0.3	2.1	1	5.7	0.9	9.7
CCOC(=O)c1cccc(NC(=O)CCS(=O)(=O)c2cccc3nsnc23)c1	-3.0	77.4*	0.2	2.3	0.3	72.4*
C=CCn1c(SCc2nc3ccccc3[nH]2)nnc1-c1ccc(OC)cc1	-2.2	81.2*	0.2	-17.6	0.8	22.3
COc1cc(/C=N/NC(=O)C2COc3ccccc3O2)cc(OC)c1OC (configuration not stated)	-0.4	/	/	/	/	/
O=C(CCCn1ncn2c(cc3occc32)c1=O)N1CCc2ccccc2C1	-3.6	/	/	11.2	/	/
Oc1ccc(N=C/C=C/c2ccc(Br)cc2)cc1-c1nc2ccccc2s1	-3.6	/	/	/	/	/
CCOC(=O)C1Cn2c(nc3c(c2=O)C2(CCCC2)Cc2ccccc2-3)S1 (configuration not stated)	-2.1	62.4*	0.4	-9.4	0.6	38.1
COc1cc(CC(=O)Nc2ccc(S(=O)(=O)N(C)C)cc2)cc(OC)c1OC	-0.1	5.4	0.9	0.9	0.6	44.0
CCOc1cc(N2CCOCC2)c(OCC)cc1NC(=O)COC(=O)c1cccc2ccccc12	-0.4	/	/	/	/	/
Cc1ccccc1N1CCN(C(=O)c2ccccc2NC(=O)C2CC=CCC2C(=O)O)CC1 (configuration not stated)	-0.2	15.8	0.8	/	0.6	36.7
COc1ccc2c(c1)c1ncn(CCc3ccccc3)c(=O)c1n2C	-2.5	58.5*	0.4	1.7	0.1	92.1*
COc1ccc2nc3sc(C(=O)NCc4cccs4)c(N)c3cc2c1	-3.6	77.3*	0.2	5.0	0.4	56.5*
